This assay concerns Vero E6 infected with SARS-CoV-2. Kind of assay: morphology score (similarity to uninfected cells); higher = more like uninfected cells. The settings on record: 24 h.
`CCOc1ccccc1C(N)=O` [ethenzamide] (10 µM) yielded a morphology score of -0.0139.

`CC(=O)N[C@H]1[C@H]([C@H](O)[C@H](O)CO)OC(O)(C(=O)O)C[C@@H]1O` (mixture of isomers) [aceneuramic-acid] (10 µM) came in with a morphology score of 0.0132.

The molecule `c1ccc2nc(C3=NCCN3)ccc2c1` (10 µM) displayed a morphology score of 0.125.

`Oc1cc(O)cc(/C=C/c2ccc(O)c(O)c2)c1` [piceatannol] (10 µM) yielded a morphology score of -0.206.

Turning to `CN[C@H]1C(=O)N[C@@H]2Cc3ccc(cc3)Oc3cc4cc(c3O[C@@H]3O[C@H](C(=O)O)[C@@H](O)[C@H](O)[C@H]3NC(=O)CCCCCCCCC(C)C)Oc3ccc(cc3Cl)[C@@H](O)[C@@H]3NC(=O)[C@H](NC(=O)[C@@H]4NC(=O)[C@@H](NC2=O)c2cc(cc(O)c2Cl)Oc2cc1ccc2O)c1ccc(O)c(c1)-c1c(O[C@H]2O[C@H](CO)[C@@H](O)[C@H](O)[C@@H]2O)cc(O)cc1[C@@H](C(=O)NCCCN(C)C)NC3=O` [dalbavancin] (10 µM), the morphology score was -0.218.

Take `CC[C@H]1CN2CCc3cc(OC)c(OC)cc3[C@@H]2C[C@@H]1C[C@H]1NCCc2cc(OC)c(OC)cc21` [emetine] (0.833333 µM): the morphology score is -0.193.

On to `CCOC(=O)[C@H](CCc1ccccc1)N[C@@H](C)C(=O)N1C(=O)N(C)C[C@H]1C(=O)O` [imidapril] (10 µM), for which the morphology score was -0.0373.

For `Cc1c(OCC(F)(F)F)ccnc1C[S+]([O-])c1nc2ccccc2[nH]1` (configuration not stated) [lansoprazole] (10 µM), the morphology score worked out at 0.115.

`COc1cc2c(c(OC)c1OC)-c1c(cc3c(c1OC)OCO3)CC(C)C(C)C2` (configuration not stated) [schisandrin-B] (10 µM) registered a morphology score of 0.244.

Molecule `COc1ccc(CC2NCCc3cc(OC)c(OC)cc32)cc1OC` (configuration not stated) [tetrahydropapaverine] (10 µM) gave a morphology score of -0.026.

In turn, `O=C(O)c1c(Cl)c(Cl)c(Cl)c(Cl)c1-c1c2cc(I)c(=O)c(I)c-2oc2c(I)c(O)c(I)cc12` [rose-bengal] (0.833333 µM) came in with a morphology score of 0.318.

Turning to `C[C@H](Cc1ccc(OCC(=O)O)cc1)NC[C@H](O)c1cccc(Cl)c1` (10 µM), the morphology score was -0.0663.

On to `COCC[n+]1c2c(n(Cc3cnccn3)c1C)C(=O)c1ccccc1C2=O` (0.833333 µM), for which the morphology score was found to be 0.0783.

On to `CC(C)(C)c1ccc(/C=C/C(=O)Nc2ccc3c(c2)OCCO3)cc1` (10 µM), for which the morphology score was -0.068.

Molecule `CS(=O)(=O)c1ccc(-c2cn3ccccc3n2)cc1` [zolimidine] (10 µM) returned a morphology score of 0.211.

Molecule `CCc1cc(O)c(Oc2ccc(C(N)=O)cc2F)cc1F` (10 µM) registered a morphology score of 0.0909.

In the case of `COc1ccc(Cl)cc1[C@]1(F)C(=O)Nc2cc(C(F)(F)F)ccc21` [flindokalner] (10 µM), the morphology score came to 0.165.

`Nc1cccc2c1C(=O)N(C1CCC(=O)NC1=O)C2=O` (configuration not stated) [pomalidomide] (10 µM) had a morphology score of -0.074.

In turn, `CO/N=C1\CN(c2nc3c(cc2F)c(=O)c(C(=O)O)cn3C2CC2)CC1CN` (configuration not stated) [gemifloxacin] (10 µM) registered a morphology score of 0.163.

Take `O/N=C/c1ccc(-c2ccc(O)c(F)c2)c(Cl)c1O` (10 µM): the morphology score turned out to be 0.342.

Consider `CC(C)(C)NCC(O)COc1cc(Cl)ccc1Cl` (configuration not stated) [cloranolol] (10 µM), for which the morphology score is -0.0735.

`c1ccc2c(c1)CN1CCCC1=N2` [desoxypeganine] (10 µM) yielded a morphology score of 0.169.

`O=C(O)CCCCC(CCSCc1ccccc1)SCc1ccccc1` (configuration not stated) (10 µM) displayed a morphology score of 0.195.

Regarding `COc1cc2c(Nc3ccc(Cl)c(Cl)c3F)ncnc2cc1OC[C@@H]1C[C@@H]2CN(C)C[C@@H]2C1` (10 µM), the morphology score is -0.291.

As to `Cc1cncc(CN2CCC(=C3c4ccc(Cl)cc4CCc4cccnc43)CC2)c1` [rupatadine] (10 µM), the morphology score is -0.0273.

Molecule `NCCc1c[nH]c2ccc(C(N)=O)cc12` [5-carboxamidotryptamine] (10 µM) showed a morphology score of 0.0259.

Consider `CSc1ccc(C(=O)c2[nH]c(=O)[nH]c2C)cc1` [enoximone] (10 µM), for which the morphology score was determined as 0.104.

Turning to `NC(=O)c1cnc(N[C@@H]2CCCC[C@@H]2N)nc1Nc1cccc(-n2nccn2)c1` (10 µM), the morphology score turned out to be 0.582.

The molecule `CCC(=O)N1CCOc2c(cc(-c3ccc(OC)c(OC)c3)cc2OC[C@H]2CCCN(C)C2)C1` (0.833333 µM) yielded a morphology score of -0.0814.

As to `Cc1cc(C)c(NC(=O)N(Cc2ccc3c(c2)Cc2ccccc2-3)C2CCCCCC2)c(C)c1` (10 µM), the morphology score is -0.179.

The molecule `CNCCCC1(c2ccccc2)OC(C)(C)c2ccccc21` (configuration not stated) [talopram] (10 µM) showed a morphology score of -0.07.

For the molecule `COc1ccc2cc1Oc1ccc(cc1)C[C@H]1c3c(cc4c(c3Oc3cc5c(cc3OC)CCN(C)[C@@H]5C2)OCO4)CCN1C` [cepharanthine] (10 µM), the morphology score was 0.461.

Source of the values: the supplement of paper PMC13380429.
